Structures can show the parent of a compound that is named as a salt.
Tested on: K562 SF3B1 K700E vs K562 SF3B1 WT
Assay: surviving fraction ratio K562 SF3B1 K700E / K562 SF3B1 WT (each relative to DMSO); higher = less selective killing of SF3B1 K700E cells
Settings: 5 days
Procedure, shortened: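 In 384-well plates holding 250 cells per well, isogenic K562 cells bearing an engineered mutant allele and matched wild-type cells received compounds from an in-house 80-compound library 24 h after seeding. Doses were 0.5, 1, 5, 10, 50, 100, 500 and 1,000 nM, with 5 d of continuous culture. Surviving fractions were taken from CellTiter-Glo readings and normalised to DMSO. The value reported is the mutant-over-wild-type ratio of these fractions.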

SMILES | surviving fraction ratio K562 SF3B1 K700E / K562 SF3B1 WT (0.5nM) | surviving fraction ratio K562 SF3B1 K700E / K562 SF3B1 WT (1nM) | surviving fraction ratio K562 SF3B1 K700E / K562 SF3B1 WT (5nM) | surviving fraction ratio K562 SF3B1 K700E / K562 SF3B1 WT (10nM) | surviving fraction ratio K562 SF3B1 K700E / K562 SF3B1 WT (50nM) | surviving fraction ratio K562 SF3B1 K700E / K562 SF3B1 WT (100nM) | surviving fraction ratio K562 SF3B1 K700E / K562 SF3B1 WT (500nM) | surviving fraction ratio K562 SF3B1 K700E / K562 SF3B1 WT (1000nM)
O=C(NOCC1CC1)c1ccc(F)c(F)c1Nc1ccc(I)cc1Cl | 1.29 | 0.978 | 1.08 | 0.818 | 1.3 | 0.822 | 0.921 | 0.944
CC[C@@H](C(=O)[C@@H](C)[C@@H](O)[C@H](C)[C@@H]1O[C@@H]([C@@H](CC)C(=O)O)CC[C@@H]1C)[C@H]1O[C@]2(C=C[C@@H](O)[C@]3(CC[C@@](C)([C@H]4CC[C@](O)(CC)[C@H](C)O4)O3)O2)[C@H](C)C[C@@H]1C [salinomycin] | 0.921 | 0.999 | 0.871 | 1.27 | 0.88 | 0.831 | 0.898 | 1.16
Cn1c(=O)n(-c2ccc(C(C)(C)C#N)cc2)c2c3cc(-c4cnc5ccccc5c4)ccc3ncc21 | 0.991 | 0.985 | 0.8 | 0.854 | 0.811 | 0.838 | 1.28 | 1.45
O=C(c1cc(Cc2n[nH]c(=O)c3ccccc23)ccc1F)N1CCN(C(=O)C2CC2)CC1 [olaparib] | 0.978 | 0.979 | 0.926 | 0.839 | 0.947 | 1.02 | 1.1 | 0.871
COc1cc2ncnc(Nc3ccc(F)c(Cl)c3)c2cc1OCCCN1CCOCC1 [gefitinib] | 0.645 | 0.787 | 0.848 | 0.768 | 0.792 | 0.802 | 0.781 | 0.907
CCn1c(C(=O)N(C2CC2)C2CC2)cc2c3c(ncn3C)c(Nc3cc(C)n(C)n3)nc21 | 0.923 | 0.951 | 1 | 0.938 | 0.82 | 0.801 | 0.844 | 0.893
C[C@]1(O)C[C@@H](c2nc(-c3ccc4ccc(-c5ccccc5)nc4c3)c3c(N)nccn32)C1 | 0.876 | 0.823 | 0.862 | 0.829 | 0.861 | 0.795 | 0.804 | 0.873
Cn1nnc2c(C(N)=O)ncn2c1=O [temozolomide] | 0.816 | 0.823 | 0.844 | 0.765 | 0.88 | 0.843 | 0.714 | 0.794
COc1ccc(-c2cc3c(C)nc(N)nc3n([C@H]3CC[C@H](OCCO)CC3)c2=O)cn1 | 1.06 | 1.14 | 0.92 | 1 | 0.958 | 0.868 | 1.37 | 1.58
COc1ccc(C2=N[C@@H](c3ccc(Cl)cc3)[C@@H](c3ccc(Cl)cc3)N2C(=O)N2CCNC(=O)C2)c(OC(C)C)c1 [Nutlin3] | 1 | 0.984 | 0.843 | 0.873 | 0.861 | 0.781 | 0.767 | 0.894
O=C(O)CC[C@H]1CC[C@@](c2cc(F)ccc2F)(S(=O)(=O)c2ccc(Cl)cc2)CC1 | 0.908 | 1.04 | 0.989 | 0.805 | 0.852 | 0.975 | 0.932 | 1.04
C#Cc1cccc(Nc2ncnc3cc(OCCOC)c(OCCOC)cc23)c1 [erlotinib] | 0.882 | 0.743 | 0.852 | 0.843 | 0.692 | 0.788 | 0.811 | 0.712
COc1cc2nccc(Oc3ccc(NC(=O)NC4CC4)c(Cl)c3)c2cc1C(N)=O [Lenvatinib] | 0.728 | 0.787 | 0.763 | 0.755 | 0.815 | 0.834 | 0.71 | 0.674
CC/C(=C(\c1ccc(O)cc1)c1ccc(OCCN(C)C)cc1)c1ccccc1 [4-OH-tamoxifen] | 0.874 | 0.875 | 0.857 | 0.778 | 1 | 0.923 | 0.884 | 0.993
C=CC(=O)Nc1cc2c(Nc3ccc(F)c(Cl)c3)ncnc2cc1OCCCN1CCOCC1 [canertinib] | 0.814 | 0.878 | 0.921 | 0.888 | 0.721 | 0.79 | 0.72 | 0.639
COc1cc2c(Oc3ccc(NC(=O)C4(C(=O)Nc5ccc(F)cc5)CC4)cc3F)ccnc2cc1OCCCN1CCOCC1 [Foretinib] | 0.742 | 0.75 | 0.797 | 0.729 | 0.775 | 0.561 | 1.02 | 0.913
CC1(C)CC(=O)c2c(C(F)(F)F)nn(-c3ccc(C(N)=O)c(N[C@H]4CC[C@H](OC(=O)CN)CC4)c3)c2C1 | 0.983 | 0.972 | 0.763 | 0.719 | 1.18 | 2.16 | 1.09 | 1.16
CC(=O)c1c(C)c2cnc(Nc3ccc(N4CCNCC4)cn3)nc2n(C2CCCC2)c1=O | 0.861 | 0.89 | 0.743 | 0.796 | 0.826 | 0.882 | 0.849 | 0.864
COc1cccc2c1C(=O)c1c(O)c3c(c(O)c1C2=O)C[C@@](O)(C(=O)CO)C[C@@H]3O[C@H]1C[C@H](N)[C@H](O)[C@H](C)O1 [doxorubicin.HCl] | 0.974 | 1.04 | 0.718 | 1.07 | 1.11 | 0.446 | 1.24 | 2.24
CN1CCN(c2nc(C3=C(c4c[nH]c5ccccc45)C(=O)NC3=O)c3ccccc3n2)CC1 [Sotrastaurin/AEB071] | 0.816 | 0.804 | 0.847 | 0.854 | 0.889 | 0.979 | 0.955 | 0.896
CC(=O)NCC(=O)N1[C@@H]2CC[C@H]1c1ccc(Nc3ncc(C(F)(F)F)c(NC4CCC4)n3)cc12 | 0.948 | 1.01 | 0.872 | 0.883 | 0.549 | 1.05 | 1.18 | 1.64
Nc1ccn([C@@H]2O[C@H](CO)[C@@H](O)C2(F)F)c(=O)n1 [gemcitabine.HCl] | 0.839 | 0.772 | 0.465 | 0.491 | 0.901 | 1.16 | 1.1 | 1.16
Cc1cn(-c2cc(NC(=O)c3ccc(C)c(Nc4nccc(-c5cccnc5)n4)c3)cc(C(F)(F)F)c2)cn1 [nilotinib] | 0.834 | 0.742 | 0.537 | 0.816 | 1.47 | 1.48 | 1.53 | 1.51
CN(Cc1cnc2nc(N)nc(N)c2n1)c1ccc(C(=O)N[C@@H](CCC(=O)O)C(=O)O)cc1 [methotrexate] | 0.824 | 0.836 | 0.971 | 2.8 | 3.75 | 4.08 | 3.5 | 3.58
CCCS(=O)(=O)Nc1ccc(F)c(C(=O)c2c[nH]c3ncc(Cl)cc23)c1F | 1.33 | 1.07 | 1.13 | 0.874 | 1.13 | 0.998 | 1.1 | 1.06
